{"source": "PubChem BioAssay (NCI)", "key": {"[1]": {"test": "NCI Yeast Anticancer Drug Screen. Data for the rad52 strain (AID 147);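 note: 0% = growth of vehicle-treated control cultures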", "details": "S. cerevisiae rad52 mutant growth inhibition, active compounds read high", "method_in_brief": "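Inhibition of yeast growth, referenced to vehicle controls, was the measured output for a strain with defective DNA damage repair.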"}, "[2]": {"test": "NCI Yeast Anticancer Drug Screen. Data for the wt1 strain (AID 149);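 note: 0% = growth of vehicle-treated wt1 cultures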", "details": "S. cerevisiae wt1 strain (SPY 50644) growth inhibition, active compounds read high", "method_in_brief": "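Yeast wt1 strain exposed to compounds; growth inhibition measured relative to vehicle-treated controls.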"}, "[3]": {"test": "NCI Yeast Anticancer Drug Screen. Data for the rad50EPP+ strain (AID 151);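 note: 0% = growth of vehicle-treated control cultures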", "details": "S. cerevisiae rad50 mutant strain, active compounds read high", "method_in_brief": "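Genetically defined yeast (rad50EPP+, DNA damage repair alteration) is grown with compound, and inhibition of growth is expressed relative to vehicle-treated controls.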"}, "[4]": {"test": "NCI Yeast Anticancer Drug Screen. Data for the mgt1 strain (AID 153)", "details": "S. cerevisiae mgt1 mutant growth inhibition, active compounds read high", "method_in_brief": "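In the mgt1 strain, test compounds were added and growth inhibition was determined relative to vehicle-treated controls.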"}, "[5]": {"test": "NCI Yeast Anticancer Drug Screen. Data for the rad50 strain (AID 155);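 note: 0% = growth of vehicle-only cultures of the same strain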", "details": "S. cerevisiae rad50 strain growth inhibition, active compounds read high", "method_in_brief": "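Yeast carrying a defined DNA repair defect were exposed to test compounds, and growth was compared with vehicle-treated controls to give percent inhibition.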"}, "[6]": {"test": "NCI Yeast Anticancer Drug Screen. Data for the mec2-1 strain (AID 157)", "details": "S. cerevisiae mec2-1 strain, active compounds read high", "method_in_brief": "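Each compound was tested on mec2-1 yeast, a strain altered in DNA damage repair or cell cycle control. Growth inhibition is reported relative to vehicle.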"}, "[7]": {"test": "NCI Yeast Anticancer Drug Screen. Data for the rad14 strain (AID 159);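 note: 0% = growth of vehicle-treated control cultures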", "details": "S. cerevisiae rad14 strain growth inhibition, active compounds read high", "method_in_brief": "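Yeast cells carrying a defined DNA-repair defect were exposed to compounds, and growth inhibition was calculated relative to vehicle-treated control cultures.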"}, "[8]": {"test": "NCI Yeast Anticancer Drug Screen. Data for the sgs1 mgt1 strain (AID 161);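 note: 0% = growth of cultures given vehicle only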", "details": "S. cerevisiae sgs1 mgt1 strain, active compounds read high", "method_in_brief": "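Test agents were incubated with a DNA-repair-mutant yeast strain. Growth was then read and compared against vehicle-treated controls.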"}, "[9]": {"test": "NCI Yeast Anticancer Drug Screen. Data for the CLN2oe strain (AID 163);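 note: 0% = growth of vehicle-only control cultures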", "details": "S. cerevisiae CLN2oe strain, active compounds read high", "method_in_brief": "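First, the altered yeast strain was treated with each compound; second, its growth was measured; finally, inhibition was derived by comparison with vehicle controls.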"}, "[10]": {"test": "NCI Yeast Anticancer Drug Screen. Data for the cln2 rad14 strain (AID 165);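 note: 0% = growth equal to vehicle treated cultures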", "details": "S. cerevisiae cln2 rad14 strain, active compounds read high", "method_in_brief": "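Test compounds were added to cln2 rad14 yeast cultures; inhibition of growth was then determined by comparison with vehicle treatment.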"}, "[11]": {"test": "NCI Yeast Anticancer Drug Screen. Data for the bub3 strain (AID 167)", "details": "S. cerevisiae bub3 mutant strain, active compounds read high", "method_in_brief": "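Compounds were applied to a genetically altered yeast strain carrying a cell-cycle control defect. Growth inhibition was scored against vehicle-treated controls.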"}, "[12]": {"test": "NCI Yeast Anticancer Drug Screen. Data for the mlh1 strain (AID 171);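 note: 0% = growth of vehicle-treated control cultures of the same strain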", "details": "S. cerevisiae mlh1 strain growth inhibition, active compounds read high", "method_in_brief": "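Inhibition values reflect reduced yeast growth in the presence of compound, referenced to vehicle controls, using a strain chosen for its alteration in DNA repair or cell cycle control.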"}, "[13]": {"test": "NCI Yeast Anticancer Drug Screen. Data for the sgs1 strain (AID 173);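 note: 0% = growth of vehicle-only control cultures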", "details": "S. cerevisiae sgs1 mutant, active compounds read high", "method_in_brief": "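Vehicle-treated cultures served as reference for growth inhibition of a yeast strain altered in DNA damage repair or cell cycle control after compound exposure.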"}, "[14]": {"test": "NCI Yeast Anticancer Drug Screen. Data for the mlh1 rad18 strain (AID 175)", "details": "S. cerevisiae mlh1 rad18 strain growth inhibition, active compounds read high", "method_in_brief": "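Inhibition values reflect reduced growth of mutant yeast versus vehicle-treated controls following compound exposure; the mutations affect DNA damage repair.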"}, "[15]": {"test": "NCI Yeast Anticancer Drug Screen. Data for the rad18 strain (AID 177)", "details": "S. cerevisiae rad18 mutant growth inhibition, active compounds read high", "method_in_brief": "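Steps: expose repair-mutant yeast to compound; measure growth; express as inhibition relative to vehicle control.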"}, "[16]": {"details": "at 5.0 µM (retest, dose inferred, filed as 0.5)"}, "[17]": {"details": "at 50.0 µM (retest, dose inferred, filed as 5.0)"}}, "note": "The panel holds about 79,000 compounds, 15% with a hit somewhere; the sample as a whole holds those more often. A number with no mark means an inactive call. The source made the active and inactive calls. Cut-off read from the data, not from the text of the source: active = growth inhibition above about 70%; inactive = the rest."}
{"smiles": "Nc1cccc(-c2cc[cH-]c2)c1.[Fe+2].c1cc[cH-]c1", "values": [{"measurement": "growth inhibition", "setting": "[1]; at 1.2 µM", "value": -2, "unit": "%"}, {"measurement": "growth inhibition", "setting": "[1]; at 3.7 µM", "value": 6, "unit": "%"}, {"measurement": "growth inhibition", "setting": "[1]; at 11.0 µM", "value": 15, "unit": "%"}, {"measurement": "growth inhibition", "setting": "[1]; at 33.0 µM", "value": 39, "unit": "%"}, {"measurement": "growth inhibition", "setting": "[1]; at 100.0 µM", "value": "95% (active)"}, {"measurement": "growth inhibition", "setting": "[2]; at 1.2 µM", "value": -1, "unit": "%"}, {"measurement": "growth inhibition", "setting": "[2]; at 3.7 µM", "value": -3, "unit": "%"}, {"measurement": "growth inhibition", "setting": "[2]; at 11.0 µM", "value": -3, "unit": "%"}, {"measurement": "growth inhibition", "setting": "[2]; at 33.0 µM", "value": 2, "unit": "%"}, {"measurement": "growth inhibition", "setting": "[2]; at 100.0 µM", "value": 50, "unit": "%"}, {"measurement": "growth inhibition", "setting": "[3]; at 1.2 µM", "value": -1, "unit": "%"}, {"measurement": "growth inhibition", "setting": "[3]; at 3.7 µM", "value": 9, "unit": "%"}, {"measurement": "growth inhibition", "setting": "[3]; at 11.0 µM", "value": 21, "unit": "%"}, {"measurement": "growth inhibition", "setting": "[3]; at 33.0 µM", "value": 20, "unit": "%"}, {"measurement": "growth inhibition", "setting": "[3]; at 100.0 µM", "value": "76% (active)"}, {"measurement": "growth inhibition", "setting": "[4]; at 1.2 µM", "value": -4, "unit": "%"}, {"measurement": "growth inhibition", "setting": "[4]; at 3.7 µM", "value": -3, "unit": "%"}, {"measurement": "growth inhibition", "setting": "[4]; at 11.0 µM", "value": -2, "unit": "%"}, {"measurement": "growth inhibition", "setting": "[4]; at 33.0 µM", "value": 4, "unit": "%"}, {"measurement": "growth inhibition", "setting": "[4]; at 100.0 µM", "value": "93% (active)"}, {"measurement": "growth inhibition", "setting": "[5]; at 1.2 µM", "value": -3, "unit": "%"}, {"measurement": "growth inhibition", "setting": "[5]; at 3.7 µM", "value": 3, "unit": "%"}, {"measurement": "growth inhibition", "setting": "[5]; [16]", "value": -14, "unit": "%"}, {"measurement": "growth inhibition", "setting": "[5]; at 11.0 µM", "value": 16, "unit": "%"}, {"measurement": "growth inhibition", "setting": "[5]; at 33.0 µM", "value": 35, "unit": "%"}, {"measurement": "growth inhibition", "setting": "[5]; [17]", "value": 15, "unit": "%"}, {"measurement": "growth inhibition", "setting": "[5]; at 50.0 µM", "value": 35.5, "unit": "%"}, {"measurement": "growth inhibition", "setting": "[5]; at 100.0 µM", "value": "96% (active)"}, {"measurement": "growth inhibition", "setting": "[6]; at 1.2 µM", "value": -2, "unit": "%"}, {"measurement": "growth inhibition", "setting": "[6]; at 3.7 µM", "value": -3, "unit": "%"}, {"measurement": "growth inhibition", "setting": "[6]; [16]", "value": -18, "unit": "%"}, {"measurement": "growth inhibition", "setting": "[6]; at 11.0 µM", "value": -3, "unit": "%"}, {"measurement": "growth inhibition", "setting": "[6]; at 33.0 µM", "value": 3, "unit": "%"}, {"measurement": "growth inhibition", "setting": "[6]; [17]", "value": -10, "unit": "%"}, {"measurement": "growth inhibition", "setting": "[6]; at 50.0 µM", "value": 38.5, "unit": "%"}, {"measurement": "growth inhibition", "setting": "[6]; at 100.0 µM", "value": "79% (active)"}, {"measurement": "growth inhibition", "setting": "[7]; at 1.2 µM", "value": 0, "unit": "%"}, {"measurement": "growth inhibition", "setting": "[7]; at 3.7 µM", "value": 6, "unit": "%"}, {"measurement": "growth inhibition", "setting": "[7]; at 11.0 µM", "value": 14, "unit": "%"}, {"measurement": "growth inhibition", "setting": "[7]; at 33.0 µM", "value": 25, "unit": "%"}, {"measurement": "growth inhibition", "setting": "[7]; at 100.0 µM", "value": "96% (active)"}, {"measurement": "growth inhibition", "setting": "[8]; [16]", "value": -9, "unit": "%"}, {"measurement": "growth inhibition", "setting": "[8]; [17]", "value": 7, "unit": "%"}, {"measurement": "growth inhibition", "setting": "[8]; at 50.0 µM", "value": 31.4, "unit": "%"}, {"measurement": "growth inhibition", "setting": "[9]; at 1.2 µM", "value": -11, "unit": "%"}, {"measurement": "growth inhibition", "setting": "[9]; at 3.7 µM", "value": -5, "unit": "%"}, {"measurement": "growth inhibition", "setting": "[9]; at 11.0 µM", "value": -6, "unit": "%"}, {"measurement": "growth inhibition", "setting": "[9]; at 33.0 µM", "value": -1, "unit": "%"}, {"measurement": "growth inhibition", "setting": "[9]; at 100.0 µM", "value": 64, "unit": "%"}, {"measurement": "growth inhibition", "setting": "[10]; [16]", "value": -8, "unit": "%"}, {"measurement": "growth inhibition", "setting": "[10]; [17]", "value": 9, "unit": "%"}, {"measurement": "growth inhibition", "setting": "[10]; at 50.0 µM", "value": 17.6, "unit": "%"}, {"measurement": "growth inhibition", "setting": "[11]; at 1.2 µM", "value": 6, "unit": "%"}, {"measurement": "growth inhibition", "setting": "[11]; at 3.7 µM", "value": 6, "unit": "%"}, {"measurement": "growth inhibition", "setting": "[11]; [16]", "value": 5, "unit": "%"}, {"measurement": "growth inhibition", "setting": "[11]; at 11.0 µM", "value": 7, "unit": "%"}, {"measurement": "growth inhibition", "setting": "[11]; at 33.0 µM", "value": 27, "unit": "%"}, {"measurement": "growth inhibition", "setting": "[11]; [17]", "value": 68, "unit": "%"}, {"measurement": "growth inhibition", "setting": "[11]; at 50.0 µM", "value": 58.2, "unit": "%"}, {"measurement": "growth inhibition", "setting": "[11]; at 100.0 µM", "value": "86% (active)"}, {"measurement": "growth inhibition", "setting": "[12]; at 1.2 µM", "value": -3, "unit": "%"}, {"measurement": "growth inhibition", "setting": "[12]; at 3.7 µM", "value": 2, "unit": "%"}, {"measurement": "growth inhibition", "setting": "[12]; at 11.0 µM", "value": 8, "unit": "%"}, {"measurement": "growth inhibition", "setting": "[12]; at 33.0 µM", "value": 23, "unit": "%"}, {"measurement": "growth inhibition", "setting": "[12]; at 100.0 µM", "value": "96% (active)"}, {"measurement": "growth inhibition", "setting": "[13]; at 1.2 µM", "value": -10, "unit": "%"}, {"measurement": "growth inhibition", "setting": "[13]; at 3.7 µM", "value": -30, "unit": "%"}, {"measurement": "growth inhibition", "setting": "[13]; at 11.0 µM", "value": 11, "unit": "%"}, {"measurement": "growth inhibition", "setting": "[13]; at 33.0 µM", "value": 54, "unit": "%"}, {"measurement": "growth inhibition", "setting": "[13]; at 100.0 µM", "value": "99% (active)"}, {"measurement": "growth inhibition", "setting": "[14]; [16]", "value": -21, "unit": "%"}, {"measurement": "growth inhibition", "setting": "[14]; [17]", "value": 39, "unit": "%"}, {"measurement": "growth inhibition", "setting": "[14]; at 50.0 µM", "value": 55.5, "unit": "%"}, {"measurement": "growth inhibition", "setting": "[15]; at 1.2 µM", "value": -4, "unit": "%"}, {"measurement": "growth inhibition", "setting": "[15]; at 3.7 µM", "value": 7, "unit": "%"}, {"measurement": "growth inhibition", "setting": "[15]; at 11.0 µM", "value": 26, "unit": "%"}, {"measurement": "growth inhibition", "setting": "[15]; at 33.0 µM", "value": 50, "unit": "%"}, {"measurement": "growth inhibition", "setting": "[15]; at 100.0 µM", "value": "97% (active)"}]}
